Test results: PubChem BioAssay AID588590 (National Center for Advancing Translational Sciences (NCATS), 2011)
Where “and” joins values, the source holds several entries; their conditions need not be identical. Equal values may be shown once. The whole screen tested about 390,000 compounds, of which about 4,000 (1%) were called active. Another 7% or so got no clear call; they are omitted. The call rests on the fitted dose curve; in most records, active means well fitted inhibition curve with a large enough effect; inconclusive means small, poorly fitted or top-dose-only effect, or another doubt; inactive means no such curve, though single readings can be large or run the other way. Many of the other results were omitted from the sample, so actives are more common in it than they were. Some compounds were tested as several samples or in several runs, with calls that do not always agree.

What follows are compounds tested against DNA polymerase iota (Homo sapiens) (UniProt Q9UNA4) (assay: qHTS for Inhibitors of Polymerase Iota). Details: Pol iota fluorescent replication assay, 10 min; series mostly up to 115 µM; activity, negative = inhibition: at the top concentration.
Sequence of DNA polymerase iota (Homo sapiens) (Q9UNA4 whole entry, looked up): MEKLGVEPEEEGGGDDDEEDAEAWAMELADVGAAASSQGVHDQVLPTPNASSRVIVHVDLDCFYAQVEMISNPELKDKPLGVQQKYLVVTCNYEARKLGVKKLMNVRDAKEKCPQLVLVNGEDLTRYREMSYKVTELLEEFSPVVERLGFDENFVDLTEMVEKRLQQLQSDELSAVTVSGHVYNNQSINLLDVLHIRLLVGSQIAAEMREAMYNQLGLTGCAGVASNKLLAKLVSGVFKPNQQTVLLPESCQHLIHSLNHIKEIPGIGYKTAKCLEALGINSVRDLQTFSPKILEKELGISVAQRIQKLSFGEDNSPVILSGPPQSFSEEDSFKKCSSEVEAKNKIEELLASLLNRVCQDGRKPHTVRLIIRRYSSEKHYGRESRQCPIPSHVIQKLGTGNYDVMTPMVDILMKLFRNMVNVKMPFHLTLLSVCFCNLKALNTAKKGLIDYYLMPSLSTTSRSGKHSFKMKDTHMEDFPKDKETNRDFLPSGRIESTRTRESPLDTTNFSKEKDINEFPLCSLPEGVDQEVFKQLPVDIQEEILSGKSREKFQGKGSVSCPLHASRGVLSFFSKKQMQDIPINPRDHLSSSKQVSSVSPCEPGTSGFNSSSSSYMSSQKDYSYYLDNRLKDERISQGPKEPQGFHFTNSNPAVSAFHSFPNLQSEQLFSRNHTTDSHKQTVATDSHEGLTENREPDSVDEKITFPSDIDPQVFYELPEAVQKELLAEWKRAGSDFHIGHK
Procedure, shortened: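 Fluorescent replication assay read twice, at 0 min and 10 min after adding 50 nM (final) substrate. Enzyme (10 nM) and compounds were first incubated 15 min at room temperature; enzyme-free buffer wells were negative controls.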
Potency means the concentration at half of the fitted maximal effect.

Row | Compound | activity, negative = inhibition | Potency
1 | O=C(COc1ccc(/C=N/NC(=O)c2ccc(O)cc2)cc1)Nc1ccc([N+](=O)[O-])cc1 | – | 3.98 µM (active)
2 | O=[N+]([O-])c1ccc(COc2ccccc2CN2CCOCC2)cc1 | 35.4% (inactive) | –
3 | CN(CCOc1ccccc1)C(=O)c1cc(COc2c(F)cccc2F)on1 | 18.1% (inactive) | –
4 | O=C(Cn1c(=O)n(-c2ccc(F)cc2)c(=O)c2sc3ccccc3c21)NC1CCCC1 | -2.5% (inactive) | –
5 | COc1cc(-c2n[nH]c(=S)n2Cc2ccccc2)cc(OC)c1OC | 45.3% (inactive) | –
6 | Cc1ccc(/C=N/NC(=S)NC2CCCCC2)o1 | 19.1% (inactive) | –
7 | COCCCNC(=O)Cc1ccc(-n2c(C)nc3cccnc32)cc1 | -18.4% (inactive) | –
8 | CC(=O)c1ccc(NC(=O)c2nc3nc(C)cc(C(F)F)n3n2)cc1 | -14.5% (inactive) | –
9 | Cc1cc(C)c2oc(C(=O)Nc3ccc(S(=O)(=O)N4CCCCCC4)cc3)cc(=O)c2c1 | 5.81% (inactive) | –
10 | COc1cc2c(cc1OC)C(C(=O)Nc1cc(C)c(OC)c(C)c1)CC(=O)N2 (stereo not given) | 62.9% (inactive) | –
11 | CCN(C(=O)COC(=O)CCOc1cccc(C)c1)c1c(N)n(Cc2ccccc2)c(=O)[nH]c1=O | 22.8% (inactive) | –
12 | Cc1ccc(NC(=O)CN2c3ccccc3S(=O)(=O)c3ccccc32)cc1F | 0.0463% (inactive) | –
13 | CCN(CC)/[N+]([O-])=N/OCOC(=O)Cc1c(C)n(C(=O)c2ccc(Cl)cc2)c2ccc(OC)cc12 | 7.56% (inactive) | –
14 | C=CCn1c(SCC(=O)NCC2CCCO2)nc2sc(C)c(C)c2c1=O (stereo not given) | 22.8% (inactive) | –
15 | OC(Cc1ccc2ccccc2n1)c1ccc(Cl)c(Cl)c1 (stereo not given) | 13.3% (inactive) | –
16 | COc1cc2nc(N3CCCN(C)CC3)nc(NC3CC3)c2cc1OC | 28.6% (inactive) | –
17 | O=C(NCCc1ccc(Cl)cc1)c1ccc2c(c1)N(Cc1ccc(F)cc1)C(=O)CS2 | -20.5% (inactive) | –
18 | CC1CCC(N2CC(=O)N(CCC3=CCCCC3)C(c3ccc(F)cc3)C2=O)CC1 (stereo not given) | -7.19% (inactive) | –
19 | COc1cccc(N2CC(NC(=O)/C=C\c3ccccc3)CC2=O)c1 (stereo not given) | -15.9% (inactive) | –
20 | CN(C)C(CNC(=O)c1ccc(OCc2cn3ccccc3n2)cc1)c1ccco1 (stereo not given) | – | 22.4 µM (active)

Row | Compound | activity, negative = inhibition | Potency
21 | Cc1cccc(N(C(=O)Cc2cccs2)C(C(=O)NCc2ccco2)c2ccncc2)c1 (stereo not given) | 3.72% (inactive) | –
22 | CCOc1ccc(CCNC(=O)c2csc3c2CCCCC3)cc1 | -5.36% (inactive) | –
23 | COC(=O)c1cc2occc2n1Cc1nc(-c2ccc(C)cc2)oc1C | -13.4% (inactive) | –
24 | O=C(c1cc2ccccc2s1)N1CCN(c2ccccn2)CC1 | 29.9% (inactive) | –
25 | COc1cccc(C(=O)NC(=O)Nc2ccc(-c3cc(C(F)(F)F)nn3-c3ccccc3)cc2)c1 | -5.55% (inactive) | –
26 | CN(Cc1ccccc1)c1ccc(/C=C/c2ccnc3ccccc23)cc1 | 0.933% (inactive) | –
27 | O=C(CCSCc1ccccc1F)N1CCN(c2ccc(Cl)cc2)CC1 | 5.1% (inactive) | –
28 | CC(C)c1ccc(NC(=S)NNc2ccc(Cl)c(C(=O)O)c2)cc1 | – | 11.2 µM (active)
29 | CCCCC(=O)Nc1nnc(S(=O)(=O)N(C)Cc2ccco2)s1 | -11% (inactive) | –
30 | COc1cccc2c1C(=O)c1c(O)c3c(c(O)c1C2=O)CC(O)(C(C)=NNC(=O)c1ccc(Cl)c(Cl)c1)CC3OC1CC(N)C(O)C(C)O1 (stereo not given) | – | 50.1 µM (active)
31 | Cc1ccc(CCNC(=O)C2CCN(c3nnc(-n4cccc4CNc4ccc(C)cc4)s3)CC2)cc1 | 11.6% (inactive) | –
32 | Cc1ccc(Cn2cnc3c(cnn3C(C)(C)C)c2=O)c(F)c1 | 9.41% (inactive) | –
33 | CC(=O)c1ccc(S(=O)(=O)N2CCN(c3nc4c(C)c(C)ccc4cc3C#N)CC2)cc1 | -12.5% (inactive) | –
34 | O=C1NN(c2ccccc2)C(=O)/C1=C/c1ccc(-c2cccc(C(=O)O)c2)o1 | – | 8.91 µM (active)
35 | COC(=O)/C=C\C(=O)Nc1cccc([N+](=O)[O-])c1 | – | inactive
36 | CCCC(=O)n1nc(-c2ccccc2)nc1N | – | 79.4 µM (active)
37 | CCc1nnc2c3ccccc3nc(N3CCN(c4ccc(C)cc4C)CC3)n12 | 37.9% (inactive) | –
38 | Cc1ccc2nc(-c3ccc(C)c(NC(=O)Cc4ccccc4)c3)oc2c1 | 17.9% (inactive) | –
39 | CN(Cc1ccccc1)S(=O)(=O)c1nnc(NC(=O)c2ccccc2F)s1 | 1.73% (inactive) | –
40 | Cc1ccc(OCC(=O)Nc2ccccc2C(=O)NC2CC2)cc1C | 11.7% (inactive) | –

Row | Compound | activity, negative = inhibition | Potency
41 | CN(Cc1ccco1)S(=O)(=O)c1nnc(NC(=O)c2ccccc2)s1 | – | inactive and 44.7 µM (active)
42 | Cc1cc(C)c2nc(-c3ccco3)cc(C(=O)O)c2c1 | – | 11.2 µM (active)
43 | CSc1cccc(NC(=O)CN2C(=O)CCc3cc(S(=O)(=O)N4CCCCC4)ccc32)c1 | -12.3% (inactive) | –
44 | COc1ccc(Cl)cc1NC(=O)CCC(=O)c1ccc(C)cc1 | 23.5% (inactive) | –
45 | CC1CCC2(CC1)N=C(c1ccccc1)C(=O)N2CC(=O)Nc1ccc(F)c(Cl)c1 (stereo not given) | 16.3% (inactive) | –
46 | O=C(Nc1ccc([N+](=O)[O-])cc1)c1cnn2c1NC(=C1CC1)C=C2C(F)F | 8.29% (inactive) | –
47 | O=C(Nc1ccccc1)c1ccccc1OCc1ccccc1 | -18.9% (inactive) | –
48 | O=C(CCc1nnc2ccc(NCc3ccco3)nn12)Nc1cc(F)ccc1F | -12.4% (inactive) | –
49 | COc1ccc(CNC(=O)c2cc3c(-c4ccccc4F)nn(C)c3s2)c(OC)c1 | -0.744% (inactive) | –
50 | Cc1ccc(-c2nnc(Nc3ccc(C(=O)N(C)C)cc3)c3ccccc23)cc1S(N)(=O)=O | -7.39% (inactive) | –
51 | CCNC(=O)Cn1nc(C)n2c(cc3c(OC)cccc32)c1=O | 2.21% (inactive) | –
52 | COc1ccccc1CNC(=O)c1ccc(CS(=O)c2ccccc2Cl)o1 (stereo not given) | -3.31% (inactive) | –
53 | O=C(c1[nH]ncc1-c1ccc(Cl)cc1)C1CO1 (stereo not given) | – | 56.2 µM (active)
54 | O=C(OCc1cc(=O)n2nc(C3CC3)sc2n1)c1ccccc1Cl | 0.645% (inactive) | –
55 | CC(C)CCNC(=O)c1ccc2c(Cl)c3c(nc2c1)CCC3 | 107% (inactive) | –
56 | O=C(COC(=O)/C=C/c1ccc(Br)o1)Nc1cccc(S(=O)(=O)N2CCOCC2)c1 | – | 20 µM (active)
57 | CN(Cc1ccccc1)c1ccc(-c2nc(-c3ccccc3)no2)cc1[N+](=O)[O-] | 51.2% (inactive) | –
58 | CCC(=O)N1CCc2cc(S(=O)(=O)NC(CC(C)C)C(=O)NCCc3cccc(C)c3)ccc21 (stereo not given) | -4.86% (inactive) | –
59 | C=CCn1c(=S)[nH]c2scc(-c3ccco3)c2c1=O | – | 4.47 µM (active)
60 | OC[C@@H]1O[C@H](n2cnc3c(SCc4ccccc4)ncnc32)[C@H](O)[C@H]1O | 17.3% (inactive) | –
